Experimental data published in PubChem BioAssay (NCI).
The panel holds about 83,000 compounds, 20% with a hit somewhere; the sample as a whole holds those more often.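 Treatment: one concentration, 48 hours, 96-well format. Scoring: percent growth, with anything below 10 considered active.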 Values without a mark were called inactive. Active and inactive are the calls of the source.

What was measured:
Assay in all cases: NCI-60 one-dose screen, 48 h (100 = growth as untreated, 0 = no growth, -100 = all killed)
Settings in all cases: 10 µM unless noted
[1] = system: HCT-15 colon
[2] = system: HT29 colon
[3] = system: SNB-75 CNS
[4] = system: SNB-19 CNS
[5] = system: U251 CNS
[6] = system: PC-3 prostate
[7] = system: SK-MEL-5 melanoma
[8] = system: UACC-62 melanoma
[9] = system: LOX IMVI melanoma
[10] = system: SK-MEL-28 melanoma
[11] = system: SK-MEL-2 melanoma
[12] = system: EKVX NSCLC
[13] = system: SN12C renal
[14] = system: UO-31 renal
[15] = system: TK-10 renal
[16] = system: ACHN renal
[17] = system: CAKI-1 renal
[18] = system: CCRF-CEM leukemia
[19] = system: A498 renal
[20] = system: MOLT-4 leukemia

| SMILES | growth [1] | growth [2] | growth [3] [%] | growth [4] | growth [5] | growth [6] | growth [7] | growth [8] | growth [9] | growth [10] | growth [11] [%] | growth [12] | growth [13] [%] | growth [14] | growth [15] [%] | growth [16] | growth [17] [%] | growth [18] | growth [19] [%] | growth [20] |
| --- | --- | --- | --- | --- | --- | --- | --- | --- | --- | --- | --- | --- | --- | --- | --- | --- | --- | --- | --- | --- |
| CC(CN)[C@@H]1CC[C@]2(CO)CC[C@]3(C)[C@H](CC[C@@H]4[C@@]5(C)CCC(N)C(C)(C)[C@@H]5CC[C@]43C)[C@@H]12 (some centres not stated) | -75.4% (active) | -85.9% (active) | 52.2 | 5.3% (active) | -88.4% (active) | -76.2% (active) | 57.5% | 104% | -72.1% (active) | -39.8% (active) | 81.6 | -44.7% (active) | 25.5 | 0.963% (active) | 57.7 | 17.7% | 33.7 | -32.1% (active) |  |  |
| COc1cc2ncnc(Nc3ccc(F)c(Cl)c3)c2cc1OCC(=O)N1CCN(c2ccc(F)cc2)CC1 | 92.7% | 86.7% | 91.2 | 83.6% | 107% | 94.6% | 98.2% | 87.9% | 93.3% | 98.4% | 97.5 | 78.3% | 88.2 | 44.5% | 38.2 | 45.9% | 44.8 | 113% | 72.5 | 85.8% |
| C#CC#CC#CC#CC#CC#CC#CC#CC[C@H]1OC[C@@H](COC(=O)O[C@@H](C(=O)O[C@H]2C[C@@]3(O)[C@@H](OC(=O)c4ccccc4)[C@@H]4[C@]5(OC(C)=O)CO[C@@H]5C[C@H](O)[C@@]4(C)C(=O)[C@H](OC(C)=O)C(=C2C)C3(C)C)[C@@H](NC(=O)c2ccccc2)c2ccccc2)O1 | 95.2% | 7.9% (active) | 32.8 | 55.8% | 43.4% | 45.7% | 64.8% | 50.9% | 41.1% | 62.8% | 76.2 | 75.4% | 50.2 | 102% | 86.5 | 89.9% | 79.6 | 36.2% | 45.4 | 42.5% |
| Cc1cccc(-n2c(C)nc3ccc(N4CCCNC4=O)cc3c2=O)c1 | 113% | 106% | 103 | 98.2% | 93.4% | 100% | 102% | 97.3% | 97.7% | 112% | 106 | 99.5% | 98 | 88.7% | 104 | 111% | 99.8 | 106% | 90.1 | 110% |
| CC(=O)N/C(=C1/OC(C(O)C(O)C(O)CO)CN1C)[P+](c1ccccc1)(c1ccccc1)c1ccccc1 (configuration not stated) | 98.5% | 115% | 75.3 | 91.2% | 98% | 98.2% | 95.5% | 98.6% | 98.2% | 106% | 99.5 | 90.3% | 96.2 | 79.4% | 104 | 100% | 90.6 | 97.1% |  | 102% |
| Oc1c(CN2CCCC2)cc(COCc2ccccc2)c2cccnc12 | 11.3% | 74.4% | 44.9 | 25.5% | 1.08% (active) | 24.9% | -11.1% (active) | -19.9% (active) | 2.6% (active) | 31% | 19.2 | 31.7% | 27.9 | -1.58% (active) | 10.7 | 6.14% (active) | 10.5 | 6.37% (active) | 19.3 | 9.79% (active) |
| CCN(CC)c1ccc(/C=N\NC(=O)c2cccc(Nc3ccnc(C(F)(F)F)c3)c2)c(O)c1 | 28.7% | 11.7% | 34.7 | 15.9% | 13.1% | 18.9% | -52.2% (active) | -12.2% (active) | -6.15% (active) | 64.8% | 87.5 | 26.6% | 18.2 | 7.3% (active) | 42.8 | 12.1% | 55.6 | 15.7% | 53 | 77.5% |
